Among all 5,500 compounds or so, about 2,000 (36%) were called active. Another 18% or so got no clear call; they are omitted. Rule as the data show it: active = normalized growth mostly below about 0.91 (no sharp cut-off); inconclusive = no clear call, values can overlap the other calls; inactive = mostly above about 0.92. This is one part of the list.
Assay: chemical genetic growth profiling, strain panel (AID 1159580);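 also: tested at 20 µM; growth read once vehicle control cultures reached saturation at 30 °C; 1 = growth at the plate median or of vehicle wells; lower values mean less growth of the strain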
Conditions: growth OD

Measured: normalized growth

COc1cc(O)c(C(=O)c2ccccc2)c(OC)c1
inactive: S. cerevisiae deletion strains, locus YAL013W, strain DEP1, stronger effect = lower value 0.982 | S. cerevisiae deletion strains, locus YBR021W, strain FUR4, stronger effect = lower value 0.898 | S. cerevisiae deletion strains, locus YBR229C, strain ROT2, stronger effect = lower value 0.985 | S. cerevisiae deletion strains, locus YCL029C, strain bik1, stronger effect = lower value 0.996 | S. cerevisiae deletion strains, locus YDL035C, strain GPR1, stronger effect = lower value 0.972 | S. cerevisiae deletion strains, locus YDL074C, strain BRE1, stronger effect = lower value 0.922 | S. cerevisiae deletion strains, locus YDL101C, strain DUN1, stronger effect = lower value 0.986 | S. cerevisiae deletion strains, locus YDL134C, strain PPH21, stronger effect = lower value 0.984 | S. cerevisiae deletion strains, locus YDL185W, strain tfp1, stronger effect = lower value 0.989 | S. cerevisiae deletion strains, locus YDL192W, strain arf1, stronger effect = lower value 0.982 | S. cerevisiae deletion strains, locus YDR101C, strain arx1, stronger effect = lower value 0.961 | S. cerevisiae deletion strains, locus YDR150W, strain NUM1, stronger effect = lower value 0.994 | S. cerevisiae deletion strains, locus YDR162C, strain NBP2, stronger effect = lower value 0.907 | S. cerevisiae deletion strains, locus YDR318W, strain mcm21, stronger effect = lower value 0.956 | S. cerevisiae deletion strains, locus YDR388W, stronger effect = lower value 0.978 | S. cerevisiae deletion strains, locus YDR502C, strain sam2, stronger effect = lower value 0.937 | S. cerevisiae deletion strains, locus YEL061C, strain CIN8, stronger effect = lower value 0.984 | S. cerevisiae deletion strains, locus YER110C, stronger effect = lower value 0.994 | S. cerevisiae deletion strains, locus YER155C, strain BEM2, stronger effect = lower value 0.989 | S. cerevisiae deletion strains, locus YER167W, strain BCK2, stronger effect = lower value 0.954 | S. cerevisiae deletion strains, locus YGL078C, strain dbp3, stronger effect = lower value 0.99 | S. cerevisiae deletion strains, locus YGL086W, strain mad1, stronger effect = lower value 0.983 | S. cerevisiae deletion strains, locus YGL248W, strain PDE1, stronger effect = lower value 0.983 | S. cerevisiae deletion strains, locus YGR078C, strain PAC10, stronger effect = lower value 0.927 | S. cerevisiae deletion strains, locus YGR135W, strain pre9, stronger effect = lower value 0.92 | S. cerevisiae deletion strains, locus YGR229C, strain SMI1, stronger effect = lower value 0.885 | S. cerevisiae deletion strains, locus YGR252W, strain gcn5, stronger effect = lower value 0.914 | S. cerevisiae deletion strains, locus YHR030C, strain SLT2, stronger effect = lower value 0.945 | S. cerevisiae deletion strains, locus YHR079C, strain IRE1 (second series), stronger effect = lower value 0.966 | S. cerevisiae deletion strains, locus YHR094C, strain hxt1, stronger effect = lower value 0.986 | S. cerevisiae deletion strains, locus YHR129C, strain ARP1, stronger effect = lower value 0.972 | S. cerevisiae deletion strains, locus YHR200W, strain rpn10, stronger effect = lower value 0.985 | S. cerevisiae deletion strains, locus YIL066C, strain RNR3, stronger effect = lower value 0.938 | S. cerevisiae deletion strains, locus YIL073C, strain SPO22, stronger effect = lower value 1 | S. cerevisiae deletion strains, locus YIL125W, strain kgd1, stronger effect = lower value 0.981 | S. cerevisiae deletion strains, locus YIR030C, strain dcg1, stronger effect = lower value 0.979 | S. cerevisiae deletion strains, locus YJL095W, strain BCK1, stronger effect = lower value 0.806 | S. cerevisiae deletion strains, locus YJL134W, strain LCB3, stronger effect = lower value 0.986 | S. cerevisiae deletion strains, locus YJL168C, strain set2, stronger effect = lower value 0.99 | S. cerevisiae deletion strains, locus YJL187C, strain SWE1 (second series), stronger effect = lower value 0.964 | S. cerevisiae deletion strains, locus YJR043C, strain POL32, stronger effect = lower value 0.981 | S. cerevisiae deletion strains, locus YJR075W, strain HOC1, stronger effect = lower value 0.935 | S. cerevisiae deletion strains, locus YKL009W, strain mrt4, stronger effect = lower value 0.99 | S. cerevisiae deletion strains, locus YKL068W, stronger effect = lower value 0.986 | S. cerevisiae deletion strains, locus YKL085W, strain MDH1 (second series), stronger effect = lower value 0.987 | S. cerevisiae deletion strains, locus YKL085W, strain MDH1, stronger effect = lower value 0.987 | S. cerevisiae deletion strains, locus YKL190W, strain CNB1, stronger effect = lower value 0.991 | S. cerevisiae deletion strains, locus YKR001C, strain vps1, stronger effect = lower value 0.936 | S. cerevisiae deletion strains, locus YLR039C, strain RIC1, stronger effect = lower value 0.827 | S. cerevisiae deletion strains, locus YLR058C, strain SHM2, stronger effect = lower value 0.984 | S. cerevisiae deletion strains, locus YLR102C, strain apc9, stronger effect = lower value 0.98 | S. cerevisiae deletion strains, locus YLR262C, strain YPT6, stronger effect = lower value 0.817 | S. cerevisiae deletion strains, locus YLR268W, strain sec22, stronger effect = lower value 0.904 | S. cerevisiae deletion strains, locus YLR330W, strain CHS5, stronger effect = lower value 0.984 | S. cerevisiae deletion strains, locus YLR342W, strain FKS1 (second series), stronger effect = lower value 0.88 | S. cerevisiae deletion strains, locus YLR371W, strain rom2, stronger effect = lower value 0.991 | S. cerevisiae deletion strains, locus YML016C, strain PPZ1, stronger effect = lower value 0.981 | S. cerevisiae deletion strains, locus YML032C, strain rad52, stronger effect = lower value 0.994 | S. cerevisiae deletion strains, locus YML124C, strain tub3, stronger effect = lower value 0.983 | S. cerevisiae deletion strains, locus YMR078C, strain ctf18, stronger effect = lower value 0.98 | S. cerevisiae deletion strains, locus YMR223W, strain ubp8, stronger effect = lower value 0.966 | S. cerevisiae deletion strains, locus YMR263W, strain SAP30, stronger effect = lower value 0.962 | S. cerevisiae deletion strains, locus YMR307W, strain GAS1, stronger effect = lower value 0.647 | S. cerevisiae deletion strains, locus YNL067W, strain RPL9B, stronger effect = lower value 0.953 | S. cerevisiae deletion strains, locus YNL128W, strain TEP1, stronger effect = lower value 0.991 | S. cerevisiae deletion strains, locus YNL153C, strain GIM3, stronger effect = lower value 0.961 | S. cerevisiae deletion strains, locus YNL233W, strain BNI4, stronger effect = lower value 0.904 | S. cerevisiae deletion strains, locus YNL250W, strain rad50, stronger effect = lower value 1 | S. cerevisiae deletion strains, locus YNL271C, strain bni1, stronger effect = lower value 0.982 | S. cerevisiae deletion strains, locus YNL298W, strain CLA4, stronger effect = lower value 0.987 | S. cerevisiae deletion strains, locus YNL322C, strain KRE1, stronger effect = lower value 0.99 | S. cerevisiae deletion strains, locus YNR052C, strain pop2, stronger effect = lower value 1.01 | S. cerevisiae deletion strains, locus YOL006C, strain TOP1, stronger effect = lower value 0.824 | S. cerevisiae deletion strains, locus YOL012C, strain htz1 0.9 | S. cerevisiae deletion strains, locus YOL147C, strain pex11, stronger effect = lower value 0.965 | S. cerevisiae deletion strains, locus YOR061W, strain CKA2, stronger effect = lower value 0.989 | S. cerevisiae deletion strains, locus YOR069W, strain VPS5, stronger effect = lower value 0.987 | S. cerevisiae deletion strains, locus YOR136W, strain idh2, stronger effect = lower value 1.01 | S. cerevisiae deletion strains, locus YOR144C, strain elg1, stronger effect = lower value 0.983 | S. cerevisiae deletion strains, locus YOR184W, strain ser1, stronger effect = lower value 0.931 | S. cerevisiae deletion strains, locus YOR316C, strain cot1, stronger effect = lower value 0.981 | S. cerevisiae deletion strains, locus YPL055C, strain LGE1, stronger effect = lower value 0.927 | S. cerevisiae deletion strains, locus YPL241C, strain CIN2, stronger effect = lower value 0.986 | S. cerevisiae deletion strains, locus YPR119W, strain clb2, stronger effect = lower value 0.98 | S. cerevisiae deletion strains, locus YPR141C, strain kar3, stronger effect = lower value 0.99 | S. cerevisiae deletion strains, locus YPR163C, strain tif3, stronger effect = lower value 0.928 | S. cerevisiae deletion strains, locus YPR167C, strain met16, stronger effect = lower value 0.978 | S. cerevisiae deletion strains, strain wtn01, stronger effect = lower value 0.929 | S. cerevisiae strains, strain wild type, stronger effect = lower value 0.983
active: S. cerevisiae deletion strains, locus YLR418C, strain cdc73, stronger effect = lower value 0.813 | S. cerevisiae deletion strains, locus YNL307C, strain MCK1, stronger effect = lower value 0.73
